Common to all, as to conditions: mRNA level, 48 h; actives raise or lower the signal
Read-out in assay [1]: CFLAR gene, CFLAR (gene 8837)
Description: LTEA_HepaRG_CFLAR: Life Technologies and Expression Analysis (LTEA) Assay for CFLAR gene using HepaRG (AID 2283455). The essentials:
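HepaRG cells were plated for 48 h, switched to serum-free induction medium, then exposed in duplicate for 48 h to 8 concentrations (top 100 uM, half-log steps, 0.5% DMSO). CFLAR mRNA was measured by qRT-PCR, normalized to ACTB, GAPDH and POLR2A.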

Read-out in assay [2]: Forkhead box O1 (FOXO1), FOXO1 (gene 2308)
Description: LTEA_HepaRG_FOXO1: Life Technologies and Expression Analysis (LTEA) Assay for Forkhead box O1 (FOXO1) using HepaRG (AID 2283456). In outline:
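Differentiated human HepaRG cells in serum-free induction medium were exposed in duplicate for 48 h to eight half-log concentrations (top 100 uM, 0.5% DMSO). FOXO1 mRNA was measured by TaqMan qRT-PCR, normalised to ACTB, GAPDH and POLR2A, and fitted bidirectionally against DMSO.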

Read-out in assay [3]: growth arrest and DNA damage 45 (GADD45A), GADD45A (gene 1647)
Kind of assay: LTEA_HepaRG_GADD45A: Life Technologies and Expression Analysis (LTEA) Assay for growth arrest and DNA damage 45 (GADD45A) using HepaRG (AID 2283458). The essentials:
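Differentiated HepaRG cells exposed 48 h in serum-free induction medium to 8 concentrations, top 100 uM in half-log steps, 0.5% DMSO. GADD45A mRNA quantified by qRT-PCR, normalized to ACTB, GAPDH and POLR2A; bidirectional fit versus DMSO.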

Read-out in assay [4]: ABC Transporter (ABCB1), ABCB1 (gene 5243)
Kind of assay: LTEA_HepaRG_ABCB1: Life Technologies and Expression Analysis (LTEA) Assay for ABC Transporter (ABCB1) using HepaRG (AID 2283460). The essentials:
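Differentiated human HepaRG cells, plated 48 h then switched to serum-free induction medium, were exposed in duplicate to eight half-log concentrations up to 100 uM in 0.5% DMSO for 48 h. ABCB1 mRNA was measured by TaqMan qRT-PCR, normalized to ACTB/GAPDH/POLR2A.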

Read-out in assay [5]: growth arrest and DNA damage 45 (GADD45B), GADD45B (gene 4616)
Kind of assay: LTEA_HepaRG_GADD45B: Life Technologies and Expression Analysis (LTEA) Assay for growth arrest and DNA damage 45 (GADD45B) using HepaRG (AID 2283461). In outline:
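Human HepaRG monolayers receive chemicals for 48 h at eight half-log concentrations, highest 100 uM, in 0.5% DMSO. Expression is measured by TaqMan qRT-PCR and normalized to ACTB, GAPDH and POLR2A.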

Read-out in assay [6]: ABC Transporter (ABCC3), ABCC3 (gene 8714)
Description: LTEA_HepaRG_ABCC3: Life Technologies and Expression Analysis (LTEA) Assay for ABC Transporter (ABCC3) using HepaRG (AID 2283462). The essentials:
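Transcriptional change of ABCC3 in HepaRG after 48 h treatment, determined by qRT-PCR normalized to endogenous controls. Concentrations spanned eight half-log steps to 100 uM in 0.5% DMSO.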

Read-out in assay [7]: ABC Transporter (ABCB11), ABCB11 (gene 8647)
Description: LTEA_HepaRG_ABCB11: Life Technologies and Expression Analysis (LTEA) Assay for ABC Transporter (ABCB11) using HepaRG (AID 2283463). In outline: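 Differentiated human HepaRG cells were exposed for 48 h in serum-free induction medium to eight half-log concentrations up to 100 uM in 0.5% DMSO. ABCB11 mRNA was quantified by qRT-PCR, normalized to ACTB, GAPDH and POLR2A, and fitted bidirectionally versus DMSO.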

Read-out in assay [8]: ABC Transporter (ABCC2), ABCC2 (gene 1244)
Kind of assay: LTEA_HepaRG_ABCC2: Life Technologies and Expression Analysis (LTEA) Assay for ABC Transporter (ABCC2) using HepaRG (AID 2283464). The essentials: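 After plating and 48 h culture, HepaRG medium is replaced with serum-free induction medium and chemicals are added (8 concentrations, max 100 uM, 0.5% DMSO) for 48 h. Total RNA then undergoes qRT-PCR for ABCC2 with housekeeping normalization.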

Read-out in assay [9]: Broad substrate specificity ATP-binding cassette transporter ABCG2 (Homo sapiens) (UniProt Q9UNQ0)
Description: LTEA_HepaRG_ABCG2: Life Technologies and Expression Analysis (LTEA) Assay for ABC Transporter (ABCG2) using HepaRG (AID 2283465). The essentials: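 Differentiated HepaRG cells in serum-free induction medium were exposed for 48 h, in duplicate, to eight half-log concentrations up to 100 uM in 0.5% DMSO. ABCG2 mRNA was measured by TaqMan qRT-PCR, normalized to ACTB, GAPDH and POLR2A, and fitted bidirectionally versus DMSO.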

Read-out in assay [10]: ATP-citrate lyase (ACLY), ACLY (gene 47)
Description: LTEA_HepaRG_ACLY: Life Technologies and Expression Analysis (LTEA) Assay for ATP-citrate lyase (ACLY) using HepaRG (AID 2283466). The essentials:
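Differentiated human HepaRG cells in serum-free induction medium exposed 48 h, in duplicate, to eight half-log concentrations from 100 uM top in 0.5% DMSO; ACLY mRNA measured by qRT-PCR, normalized to ACTB, GAPDH, POLR2A, fitted bidirectionally versus DMSO.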

Read-out in assay [11]: Peroxisomal acyl-coenzyme A oxidase 1 (ACOX1) gene, ACOX1 (gene 51)
Kind of assay: LTEA_HepaRG_ACOX1: Life Technologies and Expression Analysis (LTEA) Assay for Peroxisomal acyl-coenzyme A oxidase 1 (ACOX1) gene using HepaRG (AID 2283467). The essentials: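 Differentiated human HepaRG cells were exposed in duplicate for 48 h in serum-free induction medium to eight half-log concentrations up to 100 uM in 0.5% DMSO. ACOX1 mRNA was then quantified by TaqMan qRT-PCR, normalized to ACTB, GAPDH and POLR2A.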

Read-out in assay [12]: Alkaline Phosphatase, Placental (ALPP) gene, ALPP (gene 250)
Description: LTEA_HepaRG_ALPP: Life Technologies and Expression Analysis (LTEA) Assay for Alkaline Phosphatase, Placental (ALPP) gene using HepaRG (AID 2283468). In outline: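 Using human liver HepaRG cells, chemicals are tested in duplicate over 48 h at half-log concentrations topping at 100 uM; phenobarbital 1 mM serves as induction control. ALPP mRNA change by qRT-PCR, bidirectional fit against vehicle.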

Read-out in assay [13]: Bcl-2 (BAD) gene, BAD (gene 572)
Description: LTEA_HepaRG_BAD: Life Technologies and Expression Analysis (LTEA) Assay for Bcl-2 (BAD) gene using HepaRG (AID 2283469). The essentials:
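Differentiated human HepaRG cells in serum-free induction medium were exposed in duplicate for 48 h to eight concentrations (top 100 uM, half-log steps, 0.5% DMSO). BAD mRNA was quantified by qRT-PCR normalised to ACTB, GAPDH and POLR2A, with bidirectional fitting versus DMSO.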

Read-out in assay [14]: Bcl-2 (BAX) gene, BAX (gene 581)
Description: LTEA_HepaRG_BAX: Life Technologies and Expression Analysis (LTEA) Assay for Bcl-2 (BAX) gene using HepaRG (AID 2283470). In outline:
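Differentiated HepaRG cells exposed 48 h in serum-free induction medium, eight half-log concentrations from 100 uM, in duplicate, 0.5% DMSO vehicle. BAX mRNA by TaqMan qRT-PCR, normalised to ACTB, GAPDH and POLR2A.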

Read-out in assay [15]: BCL2L11 (gene 10018)
Kind of assay: LTEA_HepaRG_BCL2L11: Life Technologies and Expression Analysis (LTEA) Assay for Bcl-2 (BCL2L11) gene using HepaRG (AID 2283473). In outline:
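Human hepatic HepaRG cultures are treated 48 h with test chemicals (maximum 100 uM, 0.5% DMSO vehicle). Expression of BCL2L11 is measured by qRT-PCR against ACTB, GAPDH and POLR2A, with activity in either direction scored relative to vehicle.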

Read-out in assay [16]: Apolipoprotein A-V (APOA5) gene, APOA5 (gene 116519)
Kind of assay: LTEA_HepaRG_APOA5: Life Technologies and Expression Analysis (LTEA) Assay for Apolipoprotein A-V (APOA5) gene using HepaRG (AID 2283474). The essentials: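 Concentration-response of APOA5 expression in HepaRG: eight half-log doses to 100 uM, 48 h, qRT-PCR normalized to ACTB/GAPDH/POLR2A, bidirectional fitting with 0.5% DMSO as baseline.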

Read-out in assay [17]: Alpha-fetoprotein (AFP) gene, AFP (gene 174)
Description: LTEA_HepaRG_AFP: Life Technologies and Expression Analysis (LTEA) Assay for Alpha-fetoprotein (AFP) gene using HepaRG (AID 2283472). In outline:
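Differentiated human HepaRG cells exposed 48 h in serum-free induction medium, 8-point half-log series from 100 uM in 0.5% DMSO, duplicate. AFP mRNA by qRT-PCR, normalized to ACTB, GAPDH, POLR2A; bidirectional fit vs DMSO.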

Active and inactive are the calls of the source. The calls were made as follows: active = hit-call score of the fitted dose curve at least 0.9, where 1 is the maximum; inactive = score below 0.9.

As usually defined, the AC50 is the concentration at which the activity in the assay is half-maximal.

Chain of Broad substrate specificity ATP-binding cassette transporter ABCG2 (Homo sapiens) (Q9UNQ0 whole entry, looked up): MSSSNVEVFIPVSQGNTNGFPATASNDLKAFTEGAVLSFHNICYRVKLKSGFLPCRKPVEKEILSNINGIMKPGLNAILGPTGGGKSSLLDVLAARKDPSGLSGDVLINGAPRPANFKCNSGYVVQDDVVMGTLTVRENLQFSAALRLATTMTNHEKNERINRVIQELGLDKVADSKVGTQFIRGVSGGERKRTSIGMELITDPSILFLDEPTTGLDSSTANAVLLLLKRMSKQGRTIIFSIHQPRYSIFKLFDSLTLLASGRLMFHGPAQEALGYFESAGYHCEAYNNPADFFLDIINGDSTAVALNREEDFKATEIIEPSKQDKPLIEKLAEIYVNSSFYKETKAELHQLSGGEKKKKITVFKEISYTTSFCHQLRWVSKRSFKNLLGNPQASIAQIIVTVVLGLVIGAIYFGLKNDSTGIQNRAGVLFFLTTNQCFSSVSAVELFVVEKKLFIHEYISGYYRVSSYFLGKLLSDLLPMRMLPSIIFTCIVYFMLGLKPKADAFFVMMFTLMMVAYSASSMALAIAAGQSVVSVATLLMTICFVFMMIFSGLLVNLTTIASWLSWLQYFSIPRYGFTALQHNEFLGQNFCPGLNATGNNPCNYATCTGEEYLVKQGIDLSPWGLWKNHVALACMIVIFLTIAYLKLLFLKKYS

On to `Oc1ccc(C(c2ccc(O)cc2)(C(F)(F)F)C(F)(F)F)cc1`, for which the AC50 is 91.3 µM (active) in assay [1]; 81 µM (active) in assay [2]; 86.6 µM (active) in [7]; 83.8 µM (active) in assay [11]; 83 µM (active) in assay [12]; 78.9 µM (active) in assay [15]. The call in assay [3], in [4], in assay [5], in assay [6], in assay [8] and in [9] was inactive. In addition, the result in assay [10], in assay [13], in [14] and in [16] was inactive.
On to `O=C(N[C@H]1CN2CCC1CC2)c1cc2ccoc2cn1`, for which the molecule was classed as inactive in assay [1], in [2], in [3], in [4], in [5] and in [6]. Further, the outcome in [7], in assay [8], in [9], in [10], in assay [11] and in assay [12] was inactive. Further, the call in assay [13], in [14], in assay [15] and in assay [16] was inactive.
As to `CCOC(=O)C(O)(c1ccc(Cl)cc1)c1ccc(Cl)cc1`, the result in assay [1], in [2], in assay [3], in assay [5], in [6] and in assay [8] was inactive. Besides, the call in assay [9], in assay [10], in assay [11], in [12], in assay [13] and in [14] was inactive. Moreover, the molecule was called inactive in assay [17], in assay [15] and in [16]. Moreover, the values for the AC50 in assay [4] and in [7] were 73 µM (active) and 38.9 µM (active), respectively.
As to `Cc1ccccc1[N+](=O)[O-]`, the molecule was called inactive in assay [1], in [2], in assay [3], in assay [4], in assay [5] and in assay [6]. In addition, the outcome in assay [7], in [8], in assay [9], in [10], in assay [11] and in assay [12] was inactive. Moreover, the result in assay [13], in [14], in [15] and in [16] was inactive.
Turning to `Nc1ccc(-c2ccc(N)cc2)cc1`, the molecule was classed as inactive in [1], in assay [2], in [3], in [5], in [6] and in assay [8]. Moreover, the call in [9], in assay [10], in [11], in assay [12], in assay [13] and in assay [14] was inactive. Besides, the molecule was called inactive in assay [15] and in [16]. In addition, the AC50 was 0.0737 µM (active) in [4] and 3.77 µM (active) in [7].
Regarding `O=S(=O)(O)C(F)(F)C(F)(F)C(F)(F)C(F)(F)F`, the molecule was classed as inactive in [1], in assay [2], in assay [3], in assay [4], in [5] and in assay [6]. The molecule was called inactive in [7], in assay [8], in [9], in [10], in assay [11] and in [12]. The molecule was classed as inactive in assay [13], in assay [14], in assay [15] and in assay [16].
On to `C[C@]12CCC(=O)C=C1CC[C@@H]1[C@@H]2CC[C@@]2(C)[C@H]1CC[C@]2(C)O`, for which the molecule was called inactive in [1], in [2], in assay [5], in assay [6], in assay [8] and in assay [11]. The molecule was classed as inactive in assay [14] and in assay [15]. The AC50 is 45.8 µM (active) in assay [3]; 5.73 µM (active) in [4]; 0.647 µM (active) in assay [7]; 9.08 µM (active) in assay [9]; 45.8 µM (active) in assay [10]; 24.5 µM (active) in assay [12]. Moreover, the AC50 in assay [16] was 45.8 µM (active).
